This passage reports z-score results from PubChem BioAssay AID1508600 (Functional Genomics Laboratory (NCATS/FGL), 2020).

Among all 53,000 sequences or so, about 3,700 (7%) were called active. Shown is part of a subset that was picked to be rich in actives. Unmarked numbers belong to inactive results.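 How the source made its calls: active means gene knockdowns whose robust z-score for IL-1 alpha signal is at least 2 or at most -2, so actives lie on both sides; inactive means the rest.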

A short description of this experiment: Components of the Cytosolic LPS Sensing Pathway: Gene Identification via Genome-wide siRNA Screen.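 Further: robust z of the log signal after scaling to non-targeting control siRNA wells of the plate.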 As to conditions: RAW264.7 macrophages, IL-1a HTRF, actives lie on both sides, screened at 100 nM (by protocol), cells primed 5 h with Pam3CSK4 first. The procedure, abridged:
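Read-out: IL-1a HTRF on supernatant, divided by plate negative-control median ×100, log-transformed and converted to robust z-score. Cells were RAW264.7 given 100 nM siRNA, Pam3CSK4-primed 5 hours, then LipidA-transfected 24 hour.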
With GGUCAUCCUUUUUCAGUACTT against Lhx6, the z-score is 2.28 (active). “GGCAGACAUCACAAUGGCUTT against Hemgn”: the z-score was -0.201. For the sequence GGAGCUCUUCCAGUUGUUUTT against Khk, the z-score was -1.51.

As for GCUCUGGUUGCCAGUUAUGTT against Ddx49, the z-score was 0.903.

For the sequence GGAAGCAAGUAUCCCGAAUTT against Snhg11, the z-score is -2.58 (active).

Regarding GGGAUGUUCUUCAAUCCUGTT against Hecw2, the z-score is 0.0154. Take GGUCUUUCCCAGGAUUCCATT against Rab19: the z-score was -0.837. For GGAGAAAUGAAGAUUGUGGTT against Tmem218 the value was -2.31 (active); for GGCCUUCUAUACUACAGACTT against Hdac1, -1.23; for GCUCUCAUCAGACUUCGAGTT against Zfp202, 0.0887. For GCUUUUGAUCCACAGAUUUTT against Prss33 the value was 0.372; for GGCUUCAGCUAUUGGGCAATT against Vsig1, 2.19 (active); for “GGGACUAUAAGGAACCAGGTT against Fmo3”, -0.35. For GGAAGUCGGGCAAAUACAATT against Tacstd2 the value was 5.77 (active); for CCAGAAGCCAUUAACUAUGTT against Lck, -0.479. As to CCUAGAUUCUCCAAACUAATT against D630029K05Rik, the z-score was -0.238. For GGCUUGAAUAUUAAAGUGATT against Arhgef19 the value was -0.505; for GGCCUUCAACGAUUCAAUCTT against Olfr770, 1.35; for GGAUCAGACUGUACGAGAGTT against Crygd, -1.11.

With GGUGCGCUUCUAUGUUCCUTT against Ssrp1, the z-score is 2.38 (active). Consider GGAGUAUUACCUGGUUAAGTT against Suv39h1, for which the z-score was -1.18. For GCCAUUAUGACAGAACGCATT against Adra1d the value was -0.606. Turning to GCGAGCUUUAACCUUUCCATT against Olfr1028, the z-score was -2.49 (active). For CGACCAGCUUCUAGUGCUUTT against Pcdha8, the z-score is -0.431.

In the case of CCGAGGUGAUUAGGAUAACTT against Traf3ip1, the z-score is -0.694. As for GGCUGUAAGGGAACAGCUATT against Irf2bp1, the figure is -0.615. As for GGAUUUCAAAGUGCUUUGCTT against Kifap3, the figure is 3.44 (active); as for GGACAAUGCUGUGACCUCUTT against Amn, -0.949. As for GGUAUUGCUUUCACAUUAUTT against Efr3a, the figure is 0.434.
